Test results reported in PubChem BioAssay (EPA / NIEHS).
Records with an inconclusive call do not appear. Active and inactive are the calls of the source. How the source made its calls: active means hit-call score of the fitted dose curve at least 0.9, where 1 is the maximum; inconclusive means response in the unintended direction; inactive means score below 0.9.

How the values were obtained:
[1] = test system: zebrafish Peroxisome Proliferator-activated Receptor gamma (PPARg), gene 557037; experiment: ATG_zfPPARg_XSP1: Attagene TRANS-FACTORIAL Multi-Species (XSP1) HepG2 Assay for zebrafish Peroxisome Proliferator-activated Receptor gamma (PPARg) (AID 2283801)
Procedure: (§1) ATG_XSP1_multi-species_TRANS is a cell-based, multiplexed assay created by modifying the existing Attagene TRANS-FACTORIAL system to include a panel of nuclear receptors from some or all the following species: human (Homo sapiens), mouse (Mus musculus), frog (Xenopus laevis), zebrafish (Danio rerio), chicken (Gallus gallus), and turtle (Chrysemys picta). The ECOTOX-FACTORIAL format uses HepG2, a human liver cell line, with measurements taken at 24 hours after chemical dosing in a 24-well plate. Xsp1 included 3 nM 6-alpha-fluorotestosterone to partially stimulate the androgen receptor.ATG_zfPPARg_XSP1 is one of 29 assay components measured or calculated from the ATG_XSP1_multi-species_TRANS assay. It is designed to make measurements of mRNA induction, a form of inducible reporter, as detected with fluorescence intensity signals by Reverse transcription polymerase chain reaction (RT-PCR) and Capillary electrophoresis technology.The assay endpoint ATG_zfPPARg_XSP1 was analyzed in the positive analysis fitting direction relative to DMSO as the negative control and baseline of activity. Using a type of inducible reporter, measures of mRNA for gain-of-signal activity can be used to understand the reporter gene at the transcription factor-level as they relate to the gene PPARg. Furthermore, this assay endpoint can be referred to as a primary readout, because this assay has produced multiple assay endpoints where this one serves a reporter gene function. To generalize the intended target to other relatable targets, this assay endpoint is annotated to the nuclear receptor intended target family, where the subfamily is non-steroidal.
(§2) Human liver HepG2 cells are transiently transfected with multiple reporter transcription units (MRTUs) in 6-well plates using FuGene 6 reagent (Roche; 3 ml FuGene/1 mg DNA). The MRTU constructs are regulated by a cis-regulating element (promoter). […] A major difference between the CIS and TRANS system is that in CIS activities of endogenous TFs are measured, whereas the TRANS assay evaluates changes in activities of exogenous, chimeric NR-Gal4 proteins. […] At the end of 24 hour incubation, total RNA was isolated using TriZol reagent (Invitrogen). The isolated RNA is then reverse-transcribed using oligo(dT) primer and Mo-MLV reverse transcriptase (Invitrogen) with DNAse I (Ambion) treatment for 30 min. […] The fragments were purified using Qiaquick PCR columns (Qiagen), analyzed on an ABI 3130xL genetic analyzer (Applied Biosystems) with peak positions identified by using a set of X-rhodamine (ROX)-labeled MapMarker1000 molecular weight standards (BioVentures). […]

[2] = biological target: Nuclear receptor subfamily 1 group I member 2 (Mus musculus) (UniProt O54915); experiment: ATG_mPXR_XSP1: Attagene TRANS-FACTORIAL Multi-Species (XSP1) HepG2 Assay for mouse Pregnane X Receptor (PXR) (AID 2283803)
Outline: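 Transiently transfected HepG2 cells expressing a receptor-Gal4 chimera drive a GAL4-UAS reporter; 3 nM 6-alpha-fluorotestosterone included. Reporter mRNA read 24 h post-dose by RT-PCR and capillary electrophoresis; gain of signal relative to DMSO.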

[3] = biological target: frog Thyroid hormone Receptor alpha (TRa), thra-a (gene 397942) (UniProt P15204); experiment: ATG_frTRa_XSP1: Attagene TRANS-FACTORIAL Multi-Species (XSP1) HepG2 Assay for frog Thyroid hormone Receptor alpha (TRa) (AID 2283804)
Procedure: as §1, with “receptor.ATG_frTRa_XSP1” for “receptor.ATG_zfPPARg_XSP1”, “ATG_frTRa_XSP1” for “ATG_zfPPARg_XSP1”, “TR.” for “PPARg.”
as §2

[4] = biological target: human Thyroid hormone Receptor alpha (TRa), THRA (gene 7067) (UniProt P10827); experiment: ATG_hTRa_XSP1: Attagene TRANS-FACTORIAL Multi-Species (XSP1) HepG2 Assay for human Thyroid hormone Receptor alpha (TRa) (AID 2283805)
Outline: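 Reporter transcripts from the human TRa-Gal4 TRANS unit quantified by RT-PCR, fluorescent labeling and capillary electrophoresis after 24 hours of chemical exposure in transfected HepG2 cells; medium contains 3 nM 6-alpha-fluorotestosterone. Positive direction fit against DMSO.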

[5] = test system: turtle Thyroid Hormone Receptor, alpha (TRa), gene 101949057; experiment: ATG_trTRa_XSP1: Attagene TRANS-FACTORIAL Multi-Species (XSP1) HepG2 Assay for turtle Thyroid Hormone Receptor, alpha (TRa) (AID 2283806)
Procedure: as §1, with “receptor.ATG_trTRa_XSP1” for “receptor.ATG_zfPPARg_XSP1”, “ATG_trTRa_XSP1” for “ATG_zfPPARg_XSP1”, “TR.” for “PPARg.”
Human liver HepG2 cells are transiently transfected with multiple reporter transcription units (MRTUs) in 6-well plates using FuGene 6 reagent (Roche; 3 ml FuGene/1 mg DNA). The MRTU constructs are regulated by a cis-regulating element (promoter). […] A major difference between the CIS and TRANS system is that in CIS activities of endogenous TFs are measured, whereas the TRANS assay evaluates changes in activities of exogenous, chimeric NR-Gal4 proteins. […] At the end of 24 hour incubation, total RNA was isolated using TriZol reagent (Invitrogen). The isolated RNA is then reverse-transcribed using oligo(dT) primer and Mo-MLV reverse transcriptase (Invitrogen) with DNAse I (Ambion) treatment for 30 min. The one-tenth of the produced cDNA was amplified by PCR using Taq DNA polymerase (Invitrogen) and two reporter sequence-specific primers. The PCR products were fluorescently labeled by primer extension with 6-arboxyfluorescein (6-FAM) 5'-labeled reporter sequence-specific primer (2 min at 95 C, 20 s at 68 C and 10 min at 72 C) and these products were digested with 5U of HpaI (New England Biolabs) for 2h at 37 C. The fragments were purified using Qiaquick PCR columns (Qiagen), analyzed on an ABI 3130xL genetic analyzer (Applied Biosystems) with peak positions identified by using a set of X-rhodamine (ROX)-labeled MapMarker1000 molecular weight standards (BioVentures). The raw capillary electrophoresis data was processed using Attagraph software (Attagene).

[6] = biological target: zebrafish Thyroid Hormone Receptor alpha (TRa), thraa (gene 30670) (UniProt Q98867); experiment: ATG_zfTRa_XSP1: Attagene TRANS-FACTORIAL Multi-Species (XSP1) HepG2 Assay for zebrafish Thyroid Hormone Receptor alpha (TRa) (AID 2283807)
Outline: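 Reporter transcripts driven by a chimeric zebrafish TRa–Gal4 protein were measured by RT-PCR with fluorescent labelling and capillary electrophoresis. These came from transiently transfected HepG2 cells after 24 h chemical exposure, with 3 nM 6-alpha-fluorotestosterone added; baseline was DMSO.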

[7] = ATG_M_19_XSP1: Attagene TRANS-FACTORIAL Multi-Species (XSP1) HepG2 Assay for M19 Transcription Factor (Internal Marker) (AID 2283798)
Outline: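 Readout is reporter mRNA induction quantified via RT-PCR, 6-FAM labeling, HpaI digestion and capillary electrophoresis, fitted in the positive direction versus DMSO baseline. Transfected HepG2 cells exposed 24 h, medium including 3 nM 6-alpha-fluorotestosterone.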

[8] = ATG_M_32_XSP1: Attagene TRANS-FACTORIAL Multi-Species (XSP1) HepG2 Assay for M32 Transcription Factor (Internal Marker) (AID 2283799)
Outline: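 Reporter transcripts from the M32 internal-control unit measured by RT-PCR, FAM labelling, HpaI digestion and capillary electrophoresis after 24 h compound exposure of transfected HepG2, 3 nM 6-alpha-fluorotestosterone included; DMSO baseline, positive-direction fit.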

[9] = biological target: mouse Peroxisome Proliferator-activated Receptor gamma (PPARg), Pparg (gene 19016) (UniProt P37238); experiment: ATG_mPPARg_XSP1: Attagene TRANS-FACTORIAL Multi-Species (XSP1) HepG2 Assay for mouse Peroxisome Proliferator-activated Receptor gamma (PPARg) (AID 2283802)
Outline: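 Readout is reporter mRNA induction, measured by RT-PCR with 6-FAM labelling, HpaI digestion and capillary electrophoresis, 24 h post-dose relative to DMSO. Transient multi-reporter transfection of human HepG2 with mouse PPARg–GAL4 fusion; 3 nM 6-alpha-fluorotestosterone included.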

[10] = biological target: Peroxisome proliferator-activated receptor gamma (Homo sapiens) (UniProt P37231); experiment: ATG_hPPARg_XSP1: Attagene TRANS-FACTORIAL Multi-Species (XSP1) HepG2 Assay for human Peroxisome Proliferator-activated Receptor gamma (PPARg) (AID 2283800)
Procedure: as §1, with “receptor.ATG_hPPARg_XSP1” for “receptor.ATG_zfPPARg_XSP1”, “ATG_hPPARg_XSP1” for “ATG_zfPPARg_XSP1”, “Using a type of inducible reporter, measures of mRNA for gain-of-signal activity can be used to understand the reporter gene at the transcription factor-level as they relate to the gene PPARg.” left out, “To generalize the intended target to other relatable targets, this assay endpoint is annotated to the nuclear receptor intended target family, where the subfamily is non-steroidal.” left out
Human liver HepG2 cells are transiently transfected with multiple reporter transcription units (MRTUs) in 6-well plates using FuGene 6 reagent (Roche; 3 ml FuGene/1 mg DNA). […] A major difference between the CIS and TRANS system is that in CIS activities of endogenous TFs are measured, whereas the TRANS assay evaluates changes in activities of exogenous, chimeric NR-Gal4 proteins. […] The fragments were purified using Qiaquick PCR columns (Qiagen), analyzed on an ABI 3130xL genetic analyzer (Applied Biosystems) with peak positions identified by using a set of X-rhodamine (ROX)-labeled MapMarker1000 molecular weight standards (BioVentures). […]

Nuclear receptor subfamily 1 group I member 2 (Mus musculus), sequence (O54915 whole entry, looked up, the tested form may be a part): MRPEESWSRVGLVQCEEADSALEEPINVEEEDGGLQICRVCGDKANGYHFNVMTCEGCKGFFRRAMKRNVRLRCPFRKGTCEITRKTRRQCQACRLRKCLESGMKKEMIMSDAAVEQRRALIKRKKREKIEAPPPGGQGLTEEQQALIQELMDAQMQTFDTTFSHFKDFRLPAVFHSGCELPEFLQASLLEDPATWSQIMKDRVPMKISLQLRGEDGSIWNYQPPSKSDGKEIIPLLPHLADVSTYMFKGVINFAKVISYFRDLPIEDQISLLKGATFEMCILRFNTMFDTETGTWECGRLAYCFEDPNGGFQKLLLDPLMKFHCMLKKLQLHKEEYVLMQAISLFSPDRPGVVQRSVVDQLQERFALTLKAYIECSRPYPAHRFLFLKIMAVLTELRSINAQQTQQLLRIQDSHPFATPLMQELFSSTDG
frog Thyroid hormone Receptor alpha (TRa), thra-a (gene 397942), sequence (P15204 whole entry, looked up): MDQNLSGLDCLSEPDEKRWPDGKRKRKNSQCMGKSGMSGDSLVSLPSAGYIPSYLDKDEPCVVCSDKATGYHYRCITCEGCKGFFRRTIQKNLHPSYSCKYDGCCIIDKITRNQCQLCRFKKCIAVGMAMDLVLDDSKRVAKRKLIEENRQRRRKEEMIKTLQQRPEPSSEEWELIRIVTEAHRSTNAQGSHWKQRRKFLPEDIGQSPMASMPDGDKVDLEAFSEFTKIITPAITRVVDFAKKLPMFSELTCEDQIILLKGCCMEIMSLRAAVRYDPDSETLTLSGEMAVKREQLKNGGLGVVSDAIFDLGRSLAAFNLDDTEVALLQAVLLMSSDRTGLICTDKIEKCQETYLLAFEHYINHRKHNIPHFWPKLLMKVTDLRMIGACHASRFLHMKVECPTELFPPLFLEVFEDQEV
zebrafish Thyroid Hormone Receptor alpha (TRa), thraa (gene 30670), sequence (Q98867 whole entry, looked up, the tested form may be a part): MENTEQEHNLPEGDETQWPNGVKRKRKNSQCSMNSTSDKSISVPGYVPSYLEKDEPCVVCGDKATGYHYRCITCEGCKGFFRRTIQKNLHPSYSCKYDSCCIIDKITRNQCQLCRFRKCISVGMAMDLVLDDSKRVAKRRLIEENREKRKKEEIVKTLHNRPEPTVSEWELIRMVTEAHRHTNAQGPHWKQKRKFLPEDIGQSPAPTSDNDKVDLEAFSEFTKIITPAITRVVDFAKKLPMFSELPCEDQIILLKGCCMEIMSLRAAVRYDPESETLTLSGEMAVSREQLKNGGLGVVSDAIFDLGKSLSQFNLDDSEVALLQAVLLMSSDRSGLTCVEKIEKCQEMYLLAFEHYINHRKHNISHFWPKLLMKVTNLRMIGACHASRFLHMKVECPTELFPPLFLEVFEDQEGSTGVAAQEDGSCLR
human Thyroid hormone Receptor alpha (TRa), THRA (gene 7067), sequence (P10827 whole entry, looked up, the tested form may be a part): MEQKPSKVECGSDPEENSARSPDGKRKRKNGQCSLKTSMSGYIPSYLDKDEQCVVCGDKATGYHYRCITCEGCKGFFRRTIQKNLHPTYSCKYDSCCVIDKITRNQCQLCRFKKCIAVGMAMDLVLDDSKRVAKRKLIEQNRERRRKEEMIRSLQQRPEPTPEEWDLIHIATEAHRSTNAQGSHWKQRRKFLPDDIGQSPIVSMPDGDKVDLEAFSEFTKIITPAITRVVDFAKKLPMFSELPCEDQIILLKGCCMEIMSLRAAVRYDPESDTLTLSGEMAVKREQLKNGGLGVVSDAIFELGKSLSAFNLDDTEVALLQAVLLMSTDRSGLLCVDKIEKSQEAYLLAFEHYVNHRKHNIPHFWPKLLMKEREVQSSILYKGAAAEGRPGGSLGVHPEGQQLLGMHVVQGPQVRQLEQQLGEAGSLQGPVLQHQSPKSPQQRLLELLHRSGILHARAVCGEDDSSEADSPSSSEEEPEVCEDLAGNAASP
Peroxisome proliferator-activated receptor gamma (Homo sapiens), sequence (P37231 whole entry, looked up): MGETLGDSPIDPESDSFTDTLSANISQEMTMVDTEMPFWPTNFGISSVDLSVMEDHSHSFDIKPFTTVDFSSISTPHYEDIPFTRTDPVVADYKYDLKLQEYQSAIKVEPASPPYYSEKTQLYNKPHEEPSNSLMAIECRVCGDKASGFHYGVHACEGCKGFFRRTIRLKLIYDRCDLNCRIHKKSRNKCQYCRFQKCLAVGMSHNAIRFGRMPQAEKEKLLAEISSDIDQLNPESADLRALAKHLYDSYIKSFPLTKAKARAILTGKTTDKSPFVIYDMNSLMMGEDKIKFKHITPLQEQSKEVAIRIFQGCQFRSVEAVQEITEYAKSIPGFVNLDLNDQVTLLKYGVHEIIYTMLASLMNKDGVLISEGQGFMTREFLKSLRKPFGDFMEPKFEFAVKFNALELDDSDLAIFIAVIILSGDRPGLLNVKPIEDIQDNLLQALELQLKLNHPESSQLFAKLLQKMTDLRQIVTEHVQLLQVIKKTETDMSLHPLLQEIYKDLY
mouse Peroxisome Proliferator-activated Receptor gamma (PPARg), Pparg (gene 19016), sequence (P37238 whole entry, looked up, the tested form may be a part): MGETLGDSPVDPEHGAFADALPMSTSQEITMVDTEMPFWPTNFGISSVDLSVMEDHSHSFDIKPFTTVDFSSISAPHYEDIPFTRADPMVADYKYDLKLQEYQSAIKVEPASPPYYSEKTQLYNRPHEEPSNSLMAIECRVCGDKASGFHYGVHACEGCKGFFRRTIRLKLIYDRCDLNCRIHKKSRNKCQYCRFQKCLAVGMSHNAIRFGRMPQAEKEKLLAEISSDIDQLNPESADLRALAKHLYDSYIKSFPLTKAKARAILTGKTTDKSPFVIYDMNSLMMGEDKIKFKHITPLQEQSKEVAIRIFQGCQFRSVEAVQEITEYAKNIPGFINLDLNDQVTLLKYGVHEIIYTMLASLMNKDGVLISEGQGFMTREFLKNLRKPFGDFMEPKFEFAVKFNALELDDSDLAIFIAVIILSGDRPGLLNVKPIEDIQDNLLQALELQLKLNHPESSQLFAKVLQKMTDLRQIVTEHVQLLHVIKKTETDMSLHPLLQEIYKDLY

Row | SMILES | outcome [1] | outcome [2] | outcome [3] | AC50 [4] | AC50 [5] | outcome [6] | outcome [7] | outcome [8] | outcome [9] | outcome [5] | outcome [10] | AC50 [2] | outcome [4]
1 | CC(C)(O)C(=O)Nc1ccc([N+](=O)[O-])c(C(F)(F)F)c1 | inactive | inactive | inactive | 50 µM (active) | 30.6 µM (active) | inactive | – | – | – | – | – | – | –
2 | ClC(Cl)=C(c1ccc(Cl)cc1)c1ccc(Cl)cc1 | inactive | inactive | – | – | – | inactive | inactive | inactive | inactive | inactive | – | – | –
3 | C[C@]12CCC(=O)C=C1CC[C@@H]1[C@@H]2CC[C@]2(C)C(=O)CC[C@@H]12 | inactive | – | inactive | – | – | inactive | – | inactive | – | inactive | inactive | 2.3 µM (active) | inactive
4 | C[C@]12CCC(=O)C=C1CC[C@@H]1[C@@H]2CC[C@@]2(C)[C@H]1CC[C@]2(C)O | – | inactive | inactive | – | – | inactive | – | – | – | inactive | – | – | inactive
